# Assay results from PubChem BioAssay (Tox21).
# Results filed as inconclusive are left out. A call without a number means that no potency is given here. Unmarked numbers belong to inactive results. The source made the active and inactive calls. The call rests on the fitted dose curve; in most records, active means well fitted curve in the direction sought with a large enough effect in the repeat runs; inconclusive means weak or mixed curves; inactive means no such curve, though single readings can be large; an effect the other way counts as inactive or inconclusive.
# Experiments:
# [1] = Caspase-3/7 induction in HepG2 cells by small molecules, qHTS cell viability counter screen (AID 1346981); further: nearly all actives have a fitted effect of over 30% in size; further: potency means the concentration at half of the fitted maximal effect; on activity change, negative = cytotoxicity: series mostly up to about 92 µM
# In short: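 CellTiter-Fluor fluorescence measured viability in the same wells used for Caspase-Glo 3/7. HepG2 (wild type) at 2,000 cells/well were pre-incubated 5 hr, dosed, and given reagent at 16 hr, with 1 hr further at 37C.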
# [2] = molecular target: Nuclear receptor subfamily 1 group I member 2 (Homo sapiens) (UniProt O75469); test: Human pregnane X receptor (PXR) small molecule agonists, qHTS assay (AID 1346982); further: nearly all actives have a fitted effect of over 35% in size; further: potency means the concentration at half of the fitted maximal effect
# Sequence of Nuclear receptor subfamily 1 group I member 2 (Homo sapiens) (O75469 whole entry, looked up): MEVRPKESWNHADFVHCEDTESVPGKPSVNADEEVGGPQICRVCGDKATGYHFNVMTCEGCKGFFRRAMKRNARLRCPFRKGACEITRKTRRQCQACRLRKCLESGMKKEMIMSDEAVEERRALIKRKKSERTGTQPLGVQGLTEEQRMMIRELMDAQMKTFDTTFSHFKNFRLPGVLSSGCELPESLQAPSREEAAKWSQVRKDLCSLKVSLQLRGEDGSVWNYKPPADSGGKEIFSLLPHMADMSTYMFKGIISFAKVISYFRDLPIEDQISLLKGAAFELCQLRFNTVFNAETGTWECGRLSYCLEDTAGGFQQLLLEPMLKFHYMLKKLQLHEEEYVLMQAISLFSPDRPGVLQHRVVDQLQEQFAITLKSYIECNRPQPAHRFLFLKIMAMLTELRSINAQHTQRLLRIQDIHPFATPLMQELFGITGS
# In short: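 Agonist mode: luminescence from ONE-Glo after 24 h compound exposure at 37C in HepG2 cells carrying hPXR-responsive CYP3A4 luciferase, plated in charcoal-stripped serum medium 5 h beforehand.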
# [3] = molecular target: Cytochrome P450 2D6 (Homo sapiens) (UniProt P10635); test: Cytochrome P450 Family 2 Subfamily D Member 6 (CYP2D6) small molecule antagonists: luciferase reporter qHTS assay (AID 1671196); further: nearly all actives have a fitted effect of over 50% in size; further: potency means the concentration at half of the fitted maximal effect; on activity change, negative = inhibition: series mostly up to about 120 µM
# Sequence of Cytochrome P450 2D6 (Homo sapiens) (P10635 whole entry, looked up): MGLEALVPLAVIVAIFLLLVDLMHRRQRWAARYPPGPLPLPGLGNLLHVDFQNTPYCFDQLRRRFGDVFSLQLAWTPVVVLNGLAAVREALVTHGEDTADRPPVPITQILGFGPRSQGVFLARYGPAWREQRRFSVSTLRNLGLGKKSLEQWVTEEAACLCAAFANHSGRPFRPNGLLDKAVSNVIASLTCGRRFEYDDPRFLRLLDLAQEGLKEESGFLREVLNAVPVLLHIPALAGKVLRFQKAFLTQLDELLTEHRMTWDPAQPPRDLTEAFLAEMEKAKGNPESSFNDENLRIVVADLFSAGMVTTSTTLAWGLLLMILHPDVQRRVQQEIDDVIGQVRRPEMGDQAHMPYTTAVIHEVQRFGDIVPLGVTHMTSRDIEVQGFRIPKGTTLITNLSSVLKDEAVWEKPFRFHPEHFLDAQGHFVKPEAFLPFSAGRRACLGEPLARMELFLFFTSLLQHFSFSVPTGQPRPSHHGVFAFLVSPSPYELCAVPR
# In short: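 CYP2D6 activity was followed as luminescence from its luciferin product after a 1 h NADPH-driven reaction at room temperature. Enzyme-substrate mix and compound were pre-incubated for 10 min, and the signal was read 20 min after adding detection reagent.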
# [4] = molecular target: Cytochrome P450 2C19 (Homo sapiens) (UniProt P33261); test: Cytochrome P450 Family 2 Subfamily C Member 19 (CYP2C19) small molecule antagonists: luciferase reporter qHTS assay (AID 1671197); further: nearly all actives have a fitted effect of over 65% in size; further: potency means the concentration at half of the fitted maximal effect; on activity change, negative = inhibition: series mostly up to about 120 µM
# Sequence of Cytochrome P450 2C19 (Homo sapiens) (P33261 whole entry, looked up): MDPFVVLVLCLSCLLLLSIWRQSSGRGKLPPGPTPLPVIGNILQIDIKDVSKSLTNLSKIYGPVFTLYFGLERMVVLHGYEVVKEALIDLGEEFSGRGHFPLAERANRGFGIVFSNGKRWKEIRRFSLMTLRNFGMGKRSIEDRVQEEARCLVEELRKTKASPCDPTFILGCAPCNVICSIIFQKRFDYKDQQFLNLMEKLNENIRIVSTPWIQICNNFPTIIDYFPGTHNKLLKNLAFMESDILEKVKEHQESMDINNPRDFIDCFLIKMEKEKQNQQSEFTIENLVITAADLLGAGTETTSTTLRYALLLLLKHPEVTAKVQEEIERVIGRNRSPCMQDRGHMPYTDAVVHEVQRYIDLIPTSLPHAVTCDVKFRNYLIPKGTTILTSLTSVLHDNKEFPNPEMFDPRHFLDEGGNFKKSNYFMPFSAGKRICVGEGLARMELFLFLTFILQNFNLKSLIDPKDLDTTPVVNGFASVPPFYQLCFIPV
# In short: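 Relative luminescence units recorded 20 min after the detection reagent stopped a 1 h, 37C CYP2C19 reaction on proluciferin substrate, which was started by NADPH regeneration following 10 min room-temperature compound preincubation; ketoconazole positive control.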
# [5] = molecular target: Cytochrome P450 2C9 (Homo sapiens) (UniProt P11712); test: Cytochrome P450 Family 2 Subfamily C Member 9 (CYP2C9) small molecule antagonists: luciferase reporter qHTS assay (AID 1671198); further: nearly all actives have a fitted effect of over 50% in size; further: potency means the concentration at half of the fitted maximal effect; on activity change, negative = inhibition: series mostly up to about 120 µM
# Sequence of Cytochrome P450 2C9 (Homo sapiens) (P11712 whole entry, looked up): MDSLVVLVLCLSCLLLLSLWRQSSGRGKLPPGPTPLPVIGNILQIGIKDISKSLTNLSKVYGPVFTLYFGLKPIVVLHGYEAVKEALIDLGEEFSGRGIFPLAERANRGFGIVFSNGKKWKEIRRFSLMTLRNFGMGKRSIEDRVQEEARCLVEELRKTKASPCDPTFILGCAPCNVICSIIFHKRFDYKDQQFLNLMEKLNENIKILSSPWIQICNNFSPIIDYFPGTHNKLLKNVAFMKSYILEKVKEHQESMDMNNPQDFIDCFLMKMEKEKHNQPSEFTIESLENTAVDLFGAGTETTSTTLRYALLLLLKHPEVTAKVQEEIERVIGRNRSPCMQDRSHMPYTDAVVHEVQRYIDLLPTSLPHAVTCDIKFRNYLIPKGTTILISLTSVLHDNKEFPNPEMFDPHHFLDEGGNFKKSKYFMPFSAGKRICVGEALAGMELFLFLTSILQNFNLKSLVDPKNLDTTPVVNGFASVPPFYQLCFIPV
# In short: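 P450-Glo proluciferin substrate with CYP2C9 enzyme; 10 min RT preincubation, then NADPH regeneration 1 h at 37C; luciferin detection reagent 20 min RT, luminescence in relative luminescence units.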
# [6] = molecular target: Cytochrome P450 1A2 (Homo sapiens) (UniProt P05177); test: Cytochrome P450 Family 1 Subfamily A Member 2 (CYP1A2) small molecule antagonists: luciferase reporter qHTS assay (AID 1671199); further: nearly all actives have a fitted effect of over 50% in size; further: potency means the concentration at half of the fitted maximal effect; on activity change, negative = inhibition: series mostly up to about 120 µM
# Sequence of Cytochrome P450 1A2 (Homo sapiens) (P05177 whole entry, looked up): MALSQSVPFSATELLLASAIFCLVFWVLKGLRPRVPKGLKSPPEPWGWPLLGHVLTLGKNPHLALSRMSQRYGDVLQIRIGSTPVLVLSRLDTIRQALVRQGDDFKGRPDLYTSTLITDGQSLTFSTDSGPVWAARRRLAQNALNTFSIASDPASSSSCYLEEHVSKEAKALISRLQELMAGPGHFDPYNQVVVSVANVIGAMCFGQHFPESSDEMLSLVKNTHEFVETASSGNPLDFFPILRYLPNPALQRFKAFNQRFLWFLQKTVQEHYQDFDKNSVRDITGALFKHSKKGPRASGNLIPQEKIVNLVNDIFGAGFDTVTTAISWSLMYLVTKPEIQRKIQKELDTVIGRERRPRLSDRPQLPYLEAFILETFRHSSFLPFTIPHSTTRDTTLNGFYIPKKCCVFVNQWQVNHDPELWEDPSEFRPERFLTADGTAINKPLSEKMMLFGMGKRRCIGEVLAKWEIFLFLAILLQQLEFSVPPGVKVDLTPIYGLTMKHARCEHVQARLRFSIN
# In short: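 Luminescence from luciferin formed by CYP1A2 from a proluciferin substrate, read 20 min after detection reagent. Compound was pre-incubated 10 min with enzyme-substrate, and reaction started with NADPH regeneration solution for 1 h at room temperature; furafylline control.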
# [7] = molecular target: Voltage-gated inwardly rectifying potassium channel KCNH2 (Homo sapiens) (UniProt Q12809); test: Human Ether-a-go-go-Related Gene (hERG) channel small molecule antagonists: fluorescence cell-based qHTS assay (AID 1671200);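 further: hERG-expressing U2OS cells given a thallium stimulus after FluxOR II dye loading; series mostly up to about 77 µM; nearly all actives have a fitted effect of over 50% in size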
# Sequence of Voltage-gated inwardly rectifying potassium channel KCNH2 (Homo sapiens) (Q12809 whole entry, looked up): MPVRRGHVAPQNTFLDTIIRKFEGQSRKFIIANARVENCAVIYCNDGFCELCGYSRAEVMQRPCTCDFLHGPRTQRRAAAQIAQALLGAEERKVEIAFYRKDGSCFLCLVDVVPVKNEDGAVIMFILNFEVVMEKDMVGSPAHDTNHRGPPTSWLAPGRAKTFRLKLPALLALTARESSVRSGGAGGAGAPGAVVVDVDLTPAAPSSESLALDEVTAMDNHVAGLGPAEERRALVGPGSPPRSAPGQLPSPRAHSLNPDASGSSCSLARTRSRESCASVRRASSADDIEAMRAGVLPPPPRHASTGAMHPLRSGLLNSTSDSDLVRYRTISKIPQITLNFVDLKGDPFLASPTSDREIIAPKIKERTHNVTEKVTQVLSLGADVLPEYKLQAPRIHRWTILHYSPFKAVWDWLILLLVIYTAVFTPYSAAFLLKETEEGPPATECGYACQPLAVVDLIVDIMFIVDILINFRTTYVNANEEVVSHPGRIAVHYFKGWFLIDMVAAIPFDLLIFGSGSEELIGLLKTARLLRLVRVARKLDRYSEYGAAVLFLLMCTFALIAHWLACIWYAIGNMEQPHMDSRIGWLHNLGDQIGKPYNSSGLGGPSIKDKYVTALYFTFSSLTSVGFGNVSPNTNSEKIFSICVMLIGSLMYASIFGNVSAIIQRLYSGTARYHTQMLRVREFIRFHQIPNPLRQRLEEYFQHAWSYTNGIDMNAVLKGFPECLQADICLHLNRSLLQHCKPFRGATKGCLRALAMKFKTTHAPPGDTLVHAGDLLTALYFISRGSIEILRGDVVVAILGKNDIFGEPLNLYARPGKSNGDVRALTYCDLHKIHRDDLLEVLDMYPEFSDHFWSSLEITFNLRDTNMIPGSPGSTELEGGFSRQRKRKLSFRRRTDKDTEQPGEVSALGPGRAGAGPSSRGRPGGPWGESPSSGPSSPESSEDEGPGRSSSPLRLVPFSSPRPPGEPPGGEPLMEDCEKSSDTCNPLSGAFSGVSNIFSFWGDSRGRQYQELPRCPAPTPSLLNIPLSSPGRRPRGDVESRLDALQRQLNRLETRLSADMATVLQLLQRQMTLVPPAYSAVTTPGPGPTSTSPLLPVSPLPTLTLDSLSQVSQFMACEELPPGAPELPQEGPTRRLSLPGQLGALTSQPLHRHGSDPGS
# In short: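 Quantitative HTS in hERG-U2OS cells: thallium entry through the channel reports activity, read as continuous 480/540 nm fluorescence over 2 min after stimulus addition.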
# [8] = molecular target: Nuclear receptor subfamily 1 group I member 2 (Rattus norvegicus) (UniProt Q9R1A7); test: Rat pregnane X receptor (rPXR) activation by small molecules, qHTS assay (AID 1346983); conditions: rPXR luciferase reporter cells, One-Glo luminescence, 24 h; max activation: hits give high values; further: nearly all actives have a fitted effect of over 20% in size
# Sequence of Nuclear receptor subfamily 1 group I member 2 (Rattus norvegicus) (Q9R1A7 whole entry, looked up): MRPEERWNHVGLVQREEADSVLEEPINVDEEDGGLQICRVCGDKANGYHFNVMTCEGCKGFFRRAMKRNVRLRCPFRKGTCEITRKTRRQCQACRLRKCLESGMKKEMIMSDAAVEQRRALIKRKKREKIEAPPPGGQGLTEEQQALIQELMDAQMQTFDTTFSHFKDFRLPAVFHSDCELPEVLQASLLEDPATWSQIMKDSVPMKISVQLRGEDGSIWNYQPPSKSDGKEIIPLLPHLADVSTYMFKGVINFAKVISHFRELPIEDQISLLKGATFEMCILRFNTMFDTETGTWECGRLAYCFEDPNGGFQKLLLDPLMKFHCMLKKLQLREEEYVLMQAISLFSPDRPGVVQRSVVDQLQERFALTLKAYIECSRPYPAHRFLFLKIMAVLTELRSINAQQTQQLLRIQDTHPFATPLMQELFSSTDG
# In short: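 Cell-based rPXR activation assay: rPXR cells, 2,000 per well, rested 5hr at 37 C, then exposed to compounds in DMSO for 24 hr at 37 C. Luciferase activity read by One-Glo luminescence after 30 min at room temperature.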
compound,measurement,setting,value
C=C1CC[C@H]2O[C@]2(C)CC[C@@H]2[C@@H]1CC2(C)C,Potency,[1],inactive
same,Potency,[2],inactive
same,Potency,[3],inactive
same,Potency,[4],inactive
same,Potency,[5],inactive
same,Potency,[6],inactive
same,Potency,[7],inactive
[Cl][Sc]([Cl])[Cl],Potency,[1],inactive
same,Potency,[2],inactive
same,Potency,[3],inactive
same,Potency,[4],inactive
same,Potency,[5],inactive
same,Potency,[7],inactive
COc1cc(OC)nc(NC(=O)NS(=O)(=O)Nc2ccccc2C(=O)N(C)C)n1,Potency,[1],inactive
same,Potency,[2],43.3 µM (active)
same,Potency,[4],39.9 µM (active)
same,Potency,[5],31.7 µM (active)
CC(C)=NNC(N)=S,Potency,[1],inactive
same,Potency,[5],inactive
same,Potency,[6],71 µM (active)
same,Potency,[7],inactive
Oc1ccc(C2(c3ccc(O)c(C4CCCCC4)c3)CCCCC2)cc1C1CCCCC1,Potency,[1],30.6 µM (active)
same,Potency,[2],8.63 µM (active)
same,Potency,[4],8.94 µM (active)
same,Potency,[5],2.52 µM (active)
same,Potency,[6],inactive
same,Potency,[7],inactive
CSc1nnc(C(C)(C)C)c(=O)[nH]1,Potency,[1],inactive
same,Potency,[2],inactive
same,Potency,[4],inactive
same,Potency,[5],35.6 µM (active)
same,Potency,[6],inactive
CCC1(C)C(=O)N(Cl)C(=O)N1Cl (stereo not drawn),Potency,[1],inactive
same,Potency,[2],inactive
same,Potency,[4],inactive
same,Potency,[5],inactive
same,Potency,[6],inactive
CCN(CC)c1ccc(C=O)cc1,Potency,[1],inactive
same,Potency,[3],inactive
same,Potency,[4],15.9 µM (active)
same,Potency,[5],inactive
same,Potency,[6],5.64 µM (active)
same,Potency,[7],inactive
Cc1cc(Br)ccc1NC(=O)CCl,Potency,[1],61.1 µM (active)
same,Potency,[2],3.44 µM (active)
same,Potency,[4],79.6 µM (active)
same,Potency,[5],39.9 µM (active)
same,Potency,[6],11.2 µM (active)
same,Potency,[7],inactive
CN(C)CCOc1ccc(/C(=C(/CCCl)c2ccccc2)c2ccccc2)cc1,Potency,[1],57.2 µM (active)
same,max activation,[8],-3.02%
same,Potency,[3],52.8 µM (active)
same,Potency,[4],52.8 µM (active)
CC1CCC(C(C)(C)O)CC1 (stereo not drawn),Potency,[1],inactive
same,Potency,[2],inactive
same,Potency,[4],inactive
same,Potency,[5],inactive
same,Potency,[6],inactive
same,Potency,[7],inactive
CCCC(=O)c1cc(O)c(O)cc1O,Potency,[1],40.9 µM (active)
same,Potency,[3],51.7 µM (active)
same,Potency,[5],26.7 µM (active)
same,Potency,[7],inactive
COc1cc2ncnc(Nc3cccc(Cl)c3)c2cc1OC,"activity change, negative = cytotoxicity",[1],-10% [at 19 µM]
same,"activity change, negative = inhibition",[7],7% [at 15.8 µM]
CC(O)(c1ccc(Cl)cc1)c1ccc(Cl)cc1,Potency,[1],inactive
same,Potency,[2],27.3 µM (active)
same,Potency,[4],0.113 µM (active)
same,Potency,[5],7.96 µM (active)
Cc1ccc(S(=O)(=O)C(I)I)cc1,Potency,[1],54.5 µM (active)
same,Potency,[2],19.3 µM (active)
same,Potency,[4],1.59 µM (active)
same,Potency,[5],1.12 µM (active)
CN1CCN(c2ccccc2/C=C2\SCCN(c3ccc(Cl)c(Cl)c3)C2=O)CC1,Potency,[1],61.1 µM (active)
same,Potency,[3],7.1 µM (active)
same,Potency,[4],5.03 µM (active)
same,Potency,[5],10 µM (active)
CCCCCc1ccc(O)cc1,Potency,[1],inactive
same,Potency,[5],63.3 µM (active)
same,Potency,[6],63.3 µM (active)
Cc1ccc2nc(-c3ccc(N)cc3)sc2c1S(=O)(=O)O,Potency,[1],inactive
same,Potency,[2],2.69 µM (active)
same,Potency,[5],15.7 µM (active)
same,Potency,[7],inactive
Cc1ccc2sc3cccc(C)c3c2c1,Potency,[1],inactive
same,Potency,[2],inactive
same,Potency,[5],inactive
same,Potency,[7],inactive
S=C1NC=NC2N=CNC12 (stereo not drawn),Potency,[1],inactive
same,Potency,[2],21.7 µM (active)
same,Potency,[4],25.2 µM (active)
same,Potency,[5],39.9 µM (active)
same,Potency,[6],71 µM (active)
same,Potency,[7],inactive
CCSCC,Potency,[1],inactive
same,Potency,[3],inactive
same,Potency,[4],inactive
same,Potency,[5],inactive
same,Potency,[7],inactive
ClC(c1ccccc1)(c1ccccc1)c1ccccc1,Potency,[1],inactive
same,Potency,[2],9.69 µM (active)
same,Potency,[4],0.224 µM (active)
same,Potency,[5],1.59 µM (active)
same,Potency,[6],inactive
same,Potency,[7],inactive
Nc1c(Br)cc([N+](=O)[O-])cc1Br,Potency,[1],inactive
same,Potency,[3],inactive
same,Potency,[4],79.6 µM (active)
same,Potency,[5],inactive
same,Potency,[6],1.78 µM (active)
same,Potency,[7],inactive
O=c1[nH]cccc1O,Potency,[1],inactive
same,Potency,[2],inactive
same,Potency,[4],inactive
same,Potency,[6],inactive
same,Potency,[7],inactive
CC1=C(/C=C/C(C)=C/C=C/C(C)=C\C(=O)O)C(C)(C)CCC1,Potency,[1],inactive
same,Potency,[2],34.5 µM (active)
same,Potency,[4],40 µM (active)
same,Potency,[5],40 µM (active)
same,Potency,[6],40 µM (active)
CSc1ccc(O)cc1C,Potency,[1],inactive
same,Potency,[3],inactive
CC(C)(C)c1ccc(OC2CCCCC2O)cc1 (stereo not drawn),Potency,[1],inactive
same,Potency,[2],27.3 µM (active)
same,Potency,[4],31.7 µM (active)
same,Potency,[5],35.6 µM (active)
O=C1OC(=O)c2cc(-c3ccc4c(c3)C(=O)OC4=O)ccc21,Potency,[1],inactive
same,Potency,[3],inactive
same,Potency,[4],8.94 µM (active)
same,Potency,[5],inactive
same,Potency,[6],35.6 µM (active)
same,Potency,[7],inactive
Cc1cc(F)ccc1-c1cc(N2CC[C@@H](O)[C@H]2CO)ncc1N(C)C(=O)C(C)(C)c1cc(C(F)(F)F)cc(C(F)(F)F)c1,Potency,[1],38 µM (active)
same,Potency,[2],17 µM (active)
same,Potency,[4],27.8 µM (active)
same,Potency,[5],22.1 µM (active)
same,Potency,[7],inactive
CC/C(=C(/c1ccc(O)cc1)c1ccc(OCCN(C)C)cc1)c1ccccc1,Potency,[1],28.5 µM (active)
same,Potency,[3],18.6 µM (active)
same,Potency,[4],37.2 µM (active)
same,Potency,[5],37.2 µM (active)
NCc1ccco1,Potency,[1],inactive
same,Potency,[2],inactive
same,Potency,[4],inactive
same,Potency,[5],inactive
same,Potency,[7],inactive
CCN(CC)c1ccc(N=Nc2ccccc2)cc1,Potency,[1],27.3 µM (active)
same,Potency,[2],1.37 µM (active)
same,Potency,[5],10 µM (active)
same,Potency,[6],11.2 µM (active)
COc1ccc(OC)c(N=Nc2c(O)ccc3ccccc23)c1,Potency,[1],27.3 µM (active)
same,Potency,[2],9.69 µM (active)
same,Potency,[5],6.33 µM (active)
same,Potency,[6],0.894 µM (active)
same,Potency,[7],inactive
CC(C)C(=O)C(C)C,Potency,[1],inactive
same,Potency,[2],inactive
same,Potency,[4],inactive
same,Potency,[5],inactive
same,Potency,[7],inactive
C=Cc1ccc(O)c(OC)c1,Potency,[1],inactive
same,Potency,[4],79.6 µM (active)
same,Potency,[5],31.7 µM (active)
same,Potency,[6],35.6 µM (active)
same,Potency,[7],inactive
Cc1ccc(Cl)c(N)c1Cl,Potency,[1],inactive
same,Potency,[4],inactive
same,Potency,[5],inactive
same,Potency,[7],inactive
CCN(CC)c1ccc2c(c1)Oc1cc(N(CC)CC)ccc1C21OC(=O)c2ccccc21,Potency,[1],5.31 µM (active)
same,Potency,[2],26.6 µM (active)
same,Potency,[5],15.5 µM (active)
C1=CCCC1,Potency,[1],inactive
same,Potency,[2],inactive
same,Potency,[5],inactive
same,Potency,[6],inactive
same,Potency,[7],inactive
CCc1cccc(C)c1N(C(=O)C(=O)O)C(C)COC (stereo not drawn),Potency,[1],inactive
same,Potency,[2],inactive
same,Potency,[4],inactive
same,Potency,[6],inactive
same,Potency,[7],inactive
Nc1ccc(Oc2cccc(Oc3ccc(N)cc3)c2)cc1,Potency,[1],inactive
same,Potency,[2],inactive
same,Potency,[4],11.2 µM (active)
same,Potency,[5],6.33 µM (active)
same,Potency,[6],inactive
same,Potency,[7],inactive
Nc1ccc(Cl)c([N+](=O)[O-])c1,Potency,[1],inactive
same,Potency,[3],inactive
same,Potency,[6],31.7 µM (active)
same,Potency,[7],inactive
CC(C)(C)C1=CC(=O)C(C(C)(C)C)=CC1=O,Potency,[1],inactive
same,Potency,[2],18.8 µM (active)
same,Potency,[4],6.92 µM (active)
same,Potency,[5],15.5 µM (active)
COc1cc([C@@H]2c3cc4c(cc3[C@@H](O[C@@H]3O[C@@H]5CO[C@@H](C)O[C@H]5[C@H](O)[C@H]3O)[C@H]3COC(=O)[C@H]23)OCO4)cc(OC)c1O,Potency,[1],inactive
